# In ChEMBL document CHEMBL3988442, “University of Dundee, Small-Polar-MMV Screening Library” (2021):
# Molecular target: T1, Aspartate--tRNA(Asp/Asn) ligase (Mycobacterium tuberculosis (strain ATCC 25618 / H37Rv)) (UniProt P9WFW3); further: in the data most compounds retested in dose-response had high values
# T1 sequence (whole entry): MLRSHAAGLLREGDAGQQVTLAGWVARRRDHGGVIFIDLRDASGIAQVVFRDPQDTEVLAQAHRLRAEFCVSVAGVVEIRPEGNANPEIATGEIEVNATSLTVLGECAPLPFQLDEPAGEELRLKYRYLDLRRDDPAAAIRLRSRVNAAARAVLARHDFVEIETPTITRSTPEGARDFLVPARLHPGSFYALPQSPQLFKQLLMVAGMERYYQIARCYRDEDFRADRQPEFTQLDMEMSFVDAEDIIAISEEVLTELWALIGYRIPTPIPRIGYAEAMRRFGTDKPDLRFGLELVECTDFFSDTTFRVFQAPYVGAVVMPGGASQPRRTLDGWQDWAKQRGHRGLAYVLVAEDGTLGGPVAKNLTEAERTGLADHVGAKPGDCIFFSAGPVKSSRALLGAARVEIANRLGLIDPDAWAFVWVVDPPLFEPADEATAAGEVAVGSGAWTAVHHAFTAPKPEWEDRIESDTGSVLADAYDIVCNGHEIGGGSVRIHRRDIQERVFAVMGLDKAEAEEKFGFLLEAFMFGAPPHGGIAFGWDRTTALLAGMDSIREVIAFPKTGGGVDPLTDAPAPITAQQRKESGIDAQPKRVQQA
# Assay: Assay for Asp RNA synthetase-1 from Mycobacterium tuberculosis
# Type: functional
# Design: scale not given: direction of the effect not stated beside the values
# Conditions: 30 µM
row,SMILES,Percent Effect
1,CC(C)(C)C(O)CN1CCN(C(=O)c2cccc3ncccc23)CC1 (stereo not given),0.278%
2,O=C(CCCn1cncn1)NC1(c2ccccc2)CCC1,10.9%
3,CC(C)COC(C)C(=O)NCc1ccc(OC(C)C)nc1 (stereo not given),1.79%
4,CN(C)C(=O)CSc1nnc(CCNC(=O)OC(C)(C)C)o1,2.93%
5,COCc1nc2cc(NCc3ccncc3)ccc2o1,57.1%
6,CC(CN1CCOCC1)NCc1nncn1C1CCCCC1 (stereo not given),0.0836%
7,CC(C)NC(=O)[C@@H]1CCO[C@@H]2CCN(c3ncccn3)C[C@H]21,4.69%
8,CC(=O)N1CCNCC1c1cccc(C(=O)N(C)C)c1 (stereo not given),-4.15%
9,CN1CC(=O)N(c2cnn(C)c2)CC12CCN(Cc1ccccc1)C2 (stereo not given),-0.707%
10,CN1CCOC(CNC(=O)CCCOCCc2ccccc2)C1 (stereo not given),-3.72%
11,CO[C@H]1CN(C(=O)c2ccccn2)[C@@H]2CCCO[C@H]12,1.27%
12,CC(C)c1nnc2n1CCN(CCCS(=O)(=O)c1ccccc1)C2,-5.16%
13,CC(C)CN(Cc1nc2c(cnn2C)c(=O)[nH]1)C(C)C,-2.77%
14,CCC(CC)C(O)CNC(=O)Nc1cc(C)nn1C (stereo not given),-1.77%
15,O=C(c1cccnc1N1CCOCC1)N1CCCC(n2ccnc2)C1 (stereo not given),-4.5%
16,O=C(Cc1ccc(-n2cccn2)cc1)N1CCCC(n2cccn2)C1 (stereo not given),-2.94%
17,CC(=O)N1CC(=O)N(c2ccccc2)CC12CCN(Cc1cccs1)C2 (stereo not given),2.3%
18,CCOCC(=O)N1CCC(Oc2ccc(Cl)cn2)CC1,-2.08%
19,CN(C)c1ncccc1CNS(=O)(=O)c1ccccc1F,4.63%
20,CCn1nc(C)c2ncnc(NCCCN3CCOCC3)c21,-3.37%

# Molecular target: Shiga toxin 2 (Escherichia coli O157:H7) (UniProt P09385+P09386)
# Assay: E. coli 0.157:H7 Shiga Toxin SOP - stx2 screening assay
# Type: functional
# Design: scale not given: direction of the effect not stated beside the values
# Conditions: 30 µM
row,SMILES,Percent Effect
1,CCc1nc(C2CCCN2CC(=O)Nc2c(C)n[nH]c2C)no1 (stereo not given),2.91%
2,CCn1nc(C(C)C)cc1C(=O)NCCCOC,3.47%
3,CCn1cc2c(n1)C(COC)CN(C(=O)COc1ccccc1C)C2 (stereo not given),3.11%
4,CCOc1ccccc1OC1CCN(C(=O)c2ccc(=O)[nH]n2)CC1,32.3%
5,Cc1nn(C)c(N2CCOCC2)c1CNCc1ccc(Cl)s1,27.1%
6,Cc1cnc(N)c(C(=O)C2CCN(C(=O)c3ccccc3F)CC2)c1,-8.93%
7,Cc1cnc(NC(=O)N2CCCC2)s1,1.43%
8,Cc1ccc(C(=O)N2CCN(CC(O)c3ccc(F)cc3)CC2)s1 (stereo not given),32.2%
9,Cc1cnc(CN(C)C2CCN(CC(=O)N(C)c3nccs3)C2)o1 (stereo not given),-15.8%
10,O=C(Nc1cc(F)ccc1OCC1CCCO1)c1ccc(O)nc1 (stereo not given),33.8%
11,Cc1cc(=O)n(CC(=O)NCC2CCCO2)c(-c2ccc(F)cc2)n1 (stereo not given),-51.4%
12,COc1ccc2nnc(CCCC(=O)NCCC3=CCCCC3)n2n1,-54.6%
13,CN(C)C(=O)N1CCN(C(=O)C(c2ccccc2F)N(C)C)CC1 (stereo not given),-3.65%
14,COc1cccc(N2CCN(CCC(=O)NC3CCCC3)CC2)c1,-41.4%
15,CC(O)(CN1CCC2(CC1)OCCO2)c1cccc(C(F)(F)F)c1 (stereo not given),-7.35%
16,Cn1cc(CN2CCCC3(CCN(Cc4cccnc4)C3=O)C2)cn1 (stereo not given),-7.77%
17,Cc1ccc(CN2CC[C@H]3[C@@H]2CCC(=O)N3CCN2CCCC2)s1,-33.4%
18,Cn1c(C2CC2)nc2c1CCN(CC(=O)Nc1nncs1)C2,-9.76%
19,COc1ccc(C2CC(=O)Nc3c2nc2n3CCCC2)cc1OC (stereo not given),0.28%
20,Cc1ccc(S(=O)(=O)N2C[C@@H]3C[C@@H](NC(=O)C(C)(C)C)[C@@H]3C2)cc1,6.78%

row,SMILES,Percent Effect
1,CC(C)(C)C(O)CN1CCN(C(=O)c2cccc3ncccc23)CC1 (stereo not given),-208%
2,O=C(CCCn1cncn1)NC1(c2ccccc2)CCC1,-17.7%
3,CC(C)COC(C)C(=O)NCc1ccc(OC(C)C)nc1 (stereo not given),9.54%
4,CN(C)C(=O)CSc1nnc(CCNC(=O)OC(C)(C)C)o1,-59.4%
5,COCc1nc2cc(NCc3ccncc3)ccc2o1,-55.9%
6,CC(CN1CCOCC1)NCc1nncn1C1CCCCC1 (stereo not given),-15.5%
7,CC(C)NC(=O)[C@@H]1CCO[C@@H]2CCN(c3ncccn3)C[C@H]21,-19.4%
8,CC(=O)N1CCNCC1c1cccc(C(=O)N(C)C)c1 (stereo not given),8.72%
9,CN1CC(=O)N(c2cnn(C)c2)CC12CCN(Cc1ccccc1)C2 (stereo not given),-5.72%
10,CN1CCOC(CNC(=O)CCCOCCc2ccccc2)C1 (stereo not given),1.69%
11,CO[C@H]1CN(C(=O)c2ccccn2)[C@@H]2CCCO[C@H]12,0.669%
12,CC(C)c1nnc2n1CCN(CCCS(=O)(=O)c1ccccc1)C2,-15.3%
13,CC(C)CN(Cc1nc2c(cnn2C)c(=O)[nH]1)C(C)C,0.929%
14,CCC(CC)C(O)CNC(=O)Nc1cc(C)nn1C (stereo not given),-3.6%
15,O=C(c1cccnc1N1CCOCC1)N1CCCC(n2ccnc2)C1 (stereo not given),31.6%
16,O=C(Cc1ccc(-n2cccn2)cc1)N1CCCC(n2cccn2)C1 (stereo not given),-22.3%
17,CC(=O)N1CC(=O)N(c2ccccc2)CC12CCN(Cc1cccs1)C2 (stereo not given),-33.9%
18,CCOCC(=O)N1CCC(Oc2ccc(Cl)cn2)CC1,-2.19%
19,CN(C)c1ncccc1CNS(=O)(=O)c1ccccc1F,-24.7%
20,CCn1nc(C)c2ncnc(NCCCN3CCOCC3)c21,-33.6%
